HCMV antiviral – human cytomegalovirus inhibition. hit rate 4.5% among 410,000. activity change, negative = inhibition, % at 57.5 µM. HFF cells, HCMV-luciferase reporter, 72 h; hits give low values; in the data active = activity change below about -60%; inconclusive = no clear call, values can overlap the other calls; inactive = above about -39%
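Two-dose cell screen: HFF monolayers treated with compounds and infected with luciferase-expressing HCMV at 1 PFU/cell, 72 h at 37C, then lysed for luciferase measurement.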
HCV inhibitor – inhibitors of hepatitis C virus infection; Huh7.5.1 HCVcc-Cre infection, luciferase reporter, 44 h; Potency, µM (titrated, usually from 41.8 µM), inactives show at the top dose activity change, negative = inhibition, actives largely listed as inhibitors; hit rate 3.4% among 340,000; AID 651820; also: potency is read from the fitted curve at half-maximal effect
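1,000 cells/well; 4 h culture; + compound; + HCVcc-Cre (~0.5 moi); 44 h; luciferase substrate, RT 15 min; read 15 sec.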
Pf growth 96h – P. falciparum growth inhibition at 96 hour, primary screen for plastid delayed-death inhibitors | AID 504834 | hit rate 6.9% among 320,000 | P. falciparum luciferase reporter growth, 96 h | Potency, µM (doses to about 28.7 µM), inactives show at the highest dose activity change, negative = inhibition, usual class: inhibitors; also: potency is read from the fitted curve at half-maximal effect
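Two parasite generations (96 h, 37 C, 5% CO2) of compound exposure in infected erythrocytes (0.05% parasitemia, 2% hematocrit). Luciferase-reporter P. falciparum; decreased luminescence indicates inhibited growth, aimed at apicoplast-acting delayed death.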
Pf growth 48h – P. falciparum growth inhibition at 48 hours (one generation); Potency, µM (top dose mostly 28.7 µM), for the others: at the highest dose activity change, negative = inhibition, actives largely listed as inhibitors; P. falciparum luciferase growth in erythrocytes, 48 h; AID 504832; hit rate 5.9% among 310,000; also: potency is read from the fitted curve at half-maximal effect
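Growth was read as firefly luciferase luminescence after a 48 h, 37 C, 5% CO2 exposure of compounds to reporter-bearing P. falciparum cultures (0.1% parasitemia, 2% hematocrit final) in Albumax-supplemented RPMI 1640.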
Starred values were filed as active, the others as inactive; ? = inconclusive; . = no result given; [ ] = remark or other dose. This is a sample that favours compounds with a hit; in the whole collection about 13% have one here. Unless noted, calls follow the shape of the dose curve; as a rule, active = well fitted inhibition curve with a large enough effect; inconclusive = small, poorly fitted or top-dose-only effect, or another doubt; inactive = no such curve, though single readings can be large or run the other way. % is scaled to controls: 0 for no effect and ±100 for the full control effect.

SMILES | HCMV antiviral | HCV inhibitor | Pf growth 96h | Pf growth 48h
O=C(COC(=O)c1cnc(Cl)c(Cl)c1)NC1CCCC1 | 23 | . | . | .
CCOC(=O)c1ccccc1NC(=O)N1CCC(CN2CCOCC2)CC1 | 66 | . | . | .
CCc1ccc(-c2nc(C(N)=O)c3[nH]c(=O)n(-c4ccccc4OC)c3n2)cc1 | -98* | ? | ? | .
Cc1cccc(OCC(=O)N2CCN(c3nnc(-c4ccccc4)c4ccccc34)CC2)c1 | -32 | ? | ? | ?
COc1cn(-c2ccccc2)nc1C(=O)NCc1ccc(C)cc1 | ? | -28% | 8.3µM* | ?
Cc1ccc(NC(=S)NCCC(c2ccccc2)c2ccccc2)c(C)c1 | -62* | 11µM* | ? | ?
Cc1cccc(C)c1NC(=O)CN(Cc1ccc(Br)cc1)S(=O)(=O)c1ccccc1 | -26 | . | . | .
C#CCOCCOCCOCCNc1nc(N2CCN(C(=O)C(Cc3ccc(O)cc3)n3cc(C(N)C(C)CC)nn3)CC2)nc(N2CCN(C(=O)C(Cc3ccc(O)cc3)n3cc(C(N)C(C)CC)nn3)CC2)n1 (stereo not drawn) | -37 | 22% | 9.3µM* | 9.3µM*
Cc1nn2c(C)c(C(=O)NC(C)c3ccccc3)cnc2c1-c1ccc(F)cc1 (stereo not drawn) | -20 | . | . | .
CNC[C@H](CC1CCCCC1)NC[C@H](Cc1ccccc1)NCCC12CC3CC(CC(C3)C1)C2 | -105* | 1%[8.37 µM] | 2.1µM* | ?
O=C(N/N=C/c1ccccc1O)c1cccc2ccccc12 | -21 | ? | 214% | 12µM*
Cc1cc(NS(=O)(=O)c2ccc(NC(=O)COc3ccccc3[N+](=O)[O-])cc2)no1 | 26 | 15% | ? | 0%
CC1(C(=O)NS(=O)(=O)c2ccccc2OC(F)(F)F)CCN1C(=O)c1ccccc1 (stereo not drawn) | 6 | . | . | .
COC(=O)c1ccc2c(=O)n(Cc3ccco3)c(SCC(=O)Nc3cc(C)on3)nc2c1 | -95* | -23% | -6% | 4.7µM*
Cc1cnc(C(=O)NC2CC(C)(C)Cc3c2cnn3-c2ccccc2)cn1 (stereo not drawn) | -17 | 13% | -9% | 47%
Cc1ccccc1-c1noc(-c2ccccc2OCC(=O)Nc2ccccc2[N+](=O)[O-])n1 | -1 | . | . | .
CCOC(=O)c1[nH]c2ccccc2c1NC(=O)c1ccc(C)c(C)c1 | -6 | . | . | .
CCOC(=O)c1cc(C#N)c(SCc2ccc(C#N)cc2)nc1C | 67 | ? | 18% | -4%
COC(=O)c1ccccc1S(=O)(=O)N1CCCC(c2nc3c(nnn3Cc3ccc(C)cc3)c(=O)[nH]2)C1 (stereo not drawn) | -78* | 17% | ? | ?
O=C(NCc1ccc(CNC(=O)c2ccco2)cc1)c1ccco1 | -9 | 10% | 12µM* | -3%
COC(=O)C1=CN(Cc2ccccc2)C=C(C(=O)OC)C1c1ccc(OC)c(OC)c1 | 27 | ? | 0% | ?
COc1ccc2c(c1)[C@@H](NC(=O)OCc1ccccc1)[C@H](C)[C@@H](C(C)C)N2 | -19 | . | . | .
Cc1ccc(N(CC(=O)NCCc2ccc(F)cc2)S(=O)(=O)c2ccc(Cl)c([N+](=O)[O-])c2)c(C)c1 | -1 | 10µM* | ? | ?
COc1ccc(NC(=O)c2cc(C3CCCCN3C(=O)c3ccc4c(c3)CCO4)on2)c(C)c1 (stereo not drawn) | -22 | . | . | .
COc1ccc(C(=O)Nc2ccc(N3CCCCC3)cc2)cc1Br | ? | ? | 57% | 116%
SMILES | HCMV antiviral | HCV inhibitor | Pf growth 96h | Pf growth 48h
CCC(C)NC(=O)Nc1ccc(F)c(Cl)c1 (stereo not drawn) | -62* | -23% | -11% | 20%
CN1CCN(C(c2ccccc2)c2ccc(Cl)cc2)CC1 (stereo not drawn) | -10 | ? | ? | ?
CSc1c(N(C)C)c(=O)c1=S | -27 | . | . | .
COc1cccc(Cn2c(SCC(=O)N(C)c3ccccc3)nc3ccccc32)c1 | -60* | . | . | .
FC(F)(F)c1nc(-c2cccnc2)ncc1-c1nnnn1-c1ccccc1 | -26 | ? | ? | 18%
Cc1ccc(CNC(=O)CCC2CCCN(C(=O)CCC(F)(F)F)C2)o1 (stereo not drawn) | -3 | 5% | 8.3µM* | -1%
CCn1ccnc1CN(C)Cc1cn[nH]c1-c1ccc(F)cc1F | ? | -11% | 12µM* | 9%
C[N+](C)(C)CC1CCCC(C[N+](C)(C)C)C1=O (stereo not drawn) | -28 | 2.2µM* | . | .
C=CC[n+]1c(-c2ccc(OC)c(OC)c2)csc1NNC(=O)Nc1ccccc1 | ? | 4µM* | 9.3µM* | 7.4µM*
COc1ccc(-c2c(-c3ccc(OC)nc3)c3ccccc3n2C)cc1 | 30 | 22µM* | . | .
CC(C)N(Cc1nc(-c2ccccc2)no1)C(=O)COc1ccccc1 | -3 | -10% | 2% | .
Cn1nnnc1SCCCNCc1ccccc1OCc1ccc(Cl)cc1 | -15 | . | . | .
COc1ccc(C(=O)Nc2cc3c4c(c2)CC(=O)N4CCC3)cc1 | -10 | 2.2µM* | -4% | -7%
COc1ccccc1CNC(=O)C(=O)NCC(c1ccc2c(c1)OCO2)N1CCOCC1 (stereo not drawn) | -3 | . | . | .
Cc1ccc(CN2CCN(CC(=O)N/N=C/c3ccccc3F)CC2)cc1 | -29 | 3% | 167% | 113%
COCCNC(=O)C(NC(=O)C1CCCCC1)C12CC3CC(CC(C3)C1)C2 (stereo not drawn) | 4 | 13% | 1.5µM* | ?
CCOC(=O)c1cccc(NC(=O)CSc2nnc(-c3ccoc3C)n2CCOC)c1 | -7 | ? | 1.2µM* | 0%
COc1ccccc1N(Cc1ccccc1)S(=O)(=O)c1cccc(C(=O)NC2CC(C)(C)NC(C)(C)C2)c1 | -34 | 2.2µM* | 4.7µM* | 5.9µM*
Cc1cccc(NCc2nc3ccccc3n2CCOc2ccccc2C)c1 | -34 | . | . | .
CCCCCNC(=O)c1ccc2c(=O)n(CCc3ccccc3)c(=O)[nH]c2c1 | 0 | . | . | .
N#Cc1ccc(CSc2ncnc3c2cnn3Cc2ccccc2)cc1 | 6 | 0% | 7.4µM* | ?
COc1ccc(Cn2c(C(=O)O)c(CNC3CCC(C)CC3)c3ccc(C)cc32)cc1 (stereo not drawn) | -10 | . | . | .
CC(C)C[C@@H]1COc2cccc(N3CCSCC3)c2S(=O)(=O)N1 | 16 | . | . | .
Cc1ccc2nc(CN3CCN(C(=O)Nc4ccc(F)cc4)CC3)oc2c1 | -16 | . | . | .
CC(C)(C)n1nc2c(c1NC(=O)Cc1ccc(F)cc1)CSC2 | -24 | 7% | 10µM* | .
COc1ccccc1CNC(=O)c1ccccc1C(=O)NC(C)(C)C(=O)NCc1ccccc1OC | -25 | 13% | 13µM* | 2%
COc1ccccc1CNC(=O)c1cccc(NC(=O)c2ccccc2)c1 | ? | 14µM* | 8% | ?
C=CCNc1oc(-c2cccc3ccccc23)nc1C#N | 7 | 6.3µM* | ? | 46%
COc1cc(C(=O)NCCC(C)C)ccc1OCc1ccc(Cl)cc1Cl | -3 | ? | 4.7µM* | 10µM*
Cc1c(Cl)cccc1-n1nc(C)c2c(C(=O)NCc3ccccc3)cc(C3CC3)nc21 | -5 | . | . | .

Screening data deposited in PubChem BioAssay by National Center for Advancing Translational Sciences (NCATS).
